Reference: PubChem BioAssay (NCATS)
Several values for one entry are separate records, joined by “and”; a condition that tells them apart may be missing. Identical values can stand only once. Unmarked numbers belong to inactive results. Results filed as inconclusive are left out. A call without a number means that no potency is given here. For some assays here: Results with a measured potency or affinity are listed apart. Activity calls are given as the source filed them. Unless noted, the rule behind the calls is not given here.

What was measured:
[1] = qHTS assay for small molecule antagonists of the retinoid-related orphan receptor gamma (ROR-gamma) signaling pathway - cell viability counter screen (AID 720652; active = well fitted curve in the direction sought with a large enough effect in the repeat runs; an effect the other way counts as inactive or inconclusive;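 note: CHO reporter cells with doxycycline-induced ROR-gamma expression; series mostly up to about 92 µM; compound exposure lasted 16 hr before ATP read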)
Summary of the method: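 ATP-based viability readout in the ROR-gamma reporter CHO cells after 16 hr compound exposure under doxycycline induction.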

[2] = qHTS assay for small molecule agonists of the antioxidant response element (ARE) signaling pathway measured by Nrf2-dependant transcriptional activity - cell viability counter screen (AID 720653; active = well fitted curve in the direction sought with a large enough effect in the repeat runs; an effect the other way counts as inactive or inconclusive); conditions: ARE-bla HepG2 viability, CellTiter-Glo ATP luminescence, 16 h; max response: hits give low values
Summary of the method: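 Cytotoxicity counter screen: intracellular ATP quantified by CellTiter-Glo luminescence in the same ARE-bla HepG2 plates, after 16 h compound exposure and a 2 h beta-lactamase substrate step.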

[3] = qHTS assay for cell viability of HEK293 cells (AID 743288; active = well fitted curve in the direction sought with a large enough effect; an effect the other way counts as inactive or inconclusive; note: nearly all actives have a fitted effect of over 50% in size); conditions: ATP luminescence (CellTiter-Glo), 18 h; max response: hits give low values
Summary of the method: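 Viable-cell counts were inferred from luciferase-based ATP content in HEK293 cells seeded at 2,000/well, pre-incubated ≥5 h, then dosed with DMSO-solubilised compounds for 18 h at 37 C.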

[4] = qHTS assay for cell viability of the p53RE-bla HCT-116 cell line (AID 743292; active = well fitted curve in the direction sought with a large enough effect; an effect the other way counts as inactive or inconclusive; note: nearly all actives have a fitted effect of over 55% in size)
Summary of the method: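 Viability of compound-treated p53RE-bla HCT-116 cells is taken from ATP-dependent luciferase luminescence. Treatment lasts 16 h at 37 C after a 5 h settling period; detection follows 30 min at room temperature.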

[5] = Ebola virus entry assay, ratio channel
[6] = Ebola virus entry assay, green channel fluorescence
[7] = Ebola virus entry assay, reporter ratio channel; Channel type: primary
[8] = Ebola virus entry assay, blue channel (ratio component)
[9] = qHTS Assay for Identifying Gametocytocidal Compounds (AID 743244; active = well fitted curve in the direction sought with a large enough effect; an effect the other way counts as inactive or inconclusive; note: potency is the fitted concentration of half-maximal effect;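 for max response: actives lower the fluorescent signal which means gametocytes are killed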); conditions: P. falciparum 3D7 stage III-V gametocytes, alamarBlue, 72 h; max response: hits give low values
Summary of the method: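 Using 20,000 stage III–V 3D7 gametocytes per well, compounds were incubated 72 h under 37 °C/5% CO2. Viability was then assessed by 24 h alamarBlue reduction, measured fluorometrically at 525/598 nm.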

Row | SMILES | Potency [1] | max response [2] | max response [3] | Potency [4] | outcome [5] | outcome [6] | outcome [7] | outcome [8] | max response [9] | Potency [9] | AC50 [7]
1 | Nc1ccc(Sc2ccc(N)cc2)cc1 | inactive | 10% and -10.9% | 1.17% and -4.98% | inactive | inactive | inactive | inactive | inactive |  |  | 
2 | c1cc2ccc3cccc4ccc(c1)c2c34 | inactive | -6.01% and -15.3% | -10.7% and -22.9% | inactive | inactive | inactive | inactive | inactive |  |  | 
3 | CC1(C)CC/C(=C/c2ccc(Cl)cc2)C1(O)Cn1cncn1 (stereo not drawn) |  |  |  |  | inactive | inactive | inactive | inactive | -5.52% |  | 
4 | O=[N+]([O-])c1c(Cl)c(Cl)cc(Cl)c1Cl | inactive | 0.0593% | -0.234% | inactive | inactive | inactive | inactive | inactive | -14.2% |  | 
5 | O=[N+]([O-])c1ccc([As](=O)(O)O)cc1 |  |  |  |  | inactive | inactive | inactive | inactive |  | 10 µM (active) | 
6 | C[N+](C)(C)CC(=O)O |  |  |  |  | inactive | inactive | inactive | inactive | -4.91% |  | 
7 | CCOP(=O)(NC(C)C)Oc1ccc(SC)c(C)c1 (stereo not drawn) | inactive | -14.8% and -8.95% | -28.9% and -13.9% | inactive | inactive | inactive | inactive | inactive | 14.8% |  | 
8 | O=S(=O)(c1ccc(Cl)cc1)c1ccc(Cl)cc1 | inactive | -11% and -26.7% and -18.8% | -6.49% and -9.97% and -17.8% | inactive | inactive | inactive | inactive | inactive | -16% |  | 
9 | CCO/N=C(\CC)C1=C(O)CC(c2c(C)cc(C)cc2C)CC1=O (stereo not drawn) |  | 1.75% | -20.6% | inactive | inactive | inactive | inactive | inactive | 13.9% |  | 
10 | Oc1ccc2c3c1O[C@H]1[C@@H](O)C=C[C@H]4[C@@H](C2)NCC[C@@]341 |  |  |  |  | inactive | inactive | inactive | inactive | 4.91% |  | 
11 | O=C(O)COc1nc(Cl)c(Cl)cc1Cl |  | -15.1% | -10.3% | inactive | inactive | inactive | inactive | inactive | 14.5% |  | 
12 | Nc1ccc(Cl)cc1 | inactive | -5.98% | -6.22% | inactive | inactive | inactive | inactive | inactive | 4.15% |  | 
13 | CCCCC(CC)COC(=O)c1ccccc1C(=O)O (stereo not drawn) |  |  |  |  | inactive | inactive | inactive | inactive |  |  | 
14 | O=C(O)CCCOc1ccc(Cl)cc1Cl |  | -1.4% | -3.48% | inactive | inactive | inactive | inactive | inactive | 19% |  | 
15 | O=S(=O)(O)C(F)(F)C(F)(F)C(F)(F)C(F)(F)C(F)(F)C(F)(F)C(F)(F)C(F)(F)F |  | 2.35% and -3.55% | -7.88% and -13.4% | inactive | inactive | inactive | inactive | inactive | -9.5% |  | 
16 | O=C(NO)c1ccccc1 |  |  |  |  | inactive | inactive | inactive | inactive |  |  | 
17 | COC(C)(C)CCCC(C)C/C=C/C(C)=C/C(=O)OC(C)C (stereo not drawn) |  | -7.11% and 1.67% | -16.1% and -28.4% | inactive | inactive | inactive | inactive | inactive | -9.95% |  | 
18 | CC(C)Oc1cccc(NC(=O)c2ccccc2C(F)(F)F)c1 |  | -3.23% | -13.1% | inactive | inactive | inactive | inactive | inactive | 15.7% |  | 
19 | O=[N+]([O-])c1cc([N+](=O)[O-])c2ccccc2c1 | inactive | -11.7% | -3.94% | inactive | inactive | inactive | inactive | inactive | -17.3% |  | 
20 | CO/C=C(/C(=O)OC)c1ccccc1Oc1cc(Oc2ccccc2C#N)ncn1 |  |  | -25.4% | inactive | inactive | inactive |  |  | 18.4% |  | 31.6 µM (active)
